Here are results for nine compounds from PubChem BioAssay (NCI).

Some test systems named below: SR leukemia; RPMI-8226 leukemia; OVCAR-8 ovarian; OVCAR-5 ovarian; OVCAR-4 ovarian; SK-OV-3 ovarian; IGROV1 ovarian; OVCAR-3 ovarian; HS 578T breast; NCI/ADR-RES ovarian; T-47D breast; BT-549 breast; MDA-MB-435 melanoma; SW-620 colon; MCF7 breast; HCT-116 colon; HCC-2998 colon; KM12 colon.
Common to all, as to assay: NCI-60 one-dose screen, 48 h (100 = growth as untreated, 0 = no growth, -100 = all killed)
What all share (details): 10 µM unless noted

Molecules are shown by their SMILES. This is part of a sample that, as a whole, favours compounds with a hit. Of some 83,000 tested, about 20% had one in any assay.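 Testing used 96-well plates and a 48-hour single-concentration exposure. Example: -40 means 40% of the starting cells died.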 Values without a mark were called inactive. Calls of active or inactive are those of the source. How the source made its calls: active means growth percent below 10; inactive means the rest.

For `C(=N\Nc1nnc2n1N=C(c1ccccc1)CS2)/c1ccc(OCc2ccccc2)cc1`, the growth with SR leukemia was 93.4%; in the experiment on RPMI-8226 leukemia, 86.6%; in the experiment on OVCAR-8 ovarian it was 102%; in the experiment on OVCAR-5 ovarian, 114%; with OVCAR-4 ovarian, 120%; with SK-OV-3 ovarian, 109%. Also, the growth with IGROV1 ovarian is 99.6%; in the experiment on OVCAR-3 ovarian it was 113%; in the experiment with HS 578T breast, 112%; in the experiment with NCI/ADR-RES ovarian it was 96.6%; in the experiment on T-47D breast, 84.5%; in the experiment on BT-549 breast, 103%. Moreover, the growth in the experiment with MDA-MB-435 melanoma was 99.8%; with SW-620 colon it was 113%; with MCF7 breast, 82.9%; with HCT-116 colon, 100%; in the experiment with HCC-2998 colon it was 120%; in the experiment with KM12 colon, 102%.
`O=C(/C=C\c1ccc(O)c(O)c1)c1ccccc1O`: the growth in the experiment on SR leukemia was -13.3% (active); in the experiment on RPMI-8226 leukemia it was 5.13% (active); in the experiment on OVCAR-8 ovarian, 69.4%; in the experiment with OVCAR-5 ovarian it was 103%; in the experiment with OVCAR-4 ovarian it was 74.9%; with SK-OV-3 ovarian, 97%. Moreover, the growth with IGROV1 ovarian is 46.3%; in the experiment with OVCAR-3 ovarian it was 73.8%; with HS 578T breast, 91.8%; with NCI/ADR-RES ovarian, 74.3%; with T-47D breast, 67%; with BT-549 breast, 5.5% (active). Also, the growth in the experiment on MDA-MB-435 melanoma is 67.9%; in the experiment with SW-620 colon, 67.7%; in the experiment on MCF7 breast, 48%; in the experiment on HCT-116 colon it was 83.7%; in the experiment with HCC-2998 colon, 60.7%; in the experiment with KM12 colon it was 60.7%.
With `O=C(Nc1ccccc1CNc1nc(Nc2ccc(OCCN3CCCC3)cc2)ncc1Cl)NC1CCCCC1`, the growth in the experiment with SR leukemia is 5.48% (active); in the experiment on RPMI-8226 leukemia it was 60.8%; in the experiment on OVCAR-8 ovarian it was 57.5%; in the experiment on OVCAR-5 ovarian it was 114%; with OVCAR-4 ovarian, 46.6%; in the experiment on SK-OV-3 ovarian, 104%. The growth was 88.1% in the experiment with IGROV1 ovarian; 99.5% with OVCAR-3 ovarian; 85.2% in the experiment on HS 578T breast; 74% with NCI/ADR-RES ovarian; 100% in the experiment on T-47D breast; 83.7% with BT-549 breast. Further, the growth in the experiment with MDA-MB-435 melanoma was -83.9% (active); with SW-620 colon, 87.7%; with MCF7 breast it was 55.2%; with HCT-116 colon, 90.9%; in the experiment with HCC-2998 colon it was 95.5%; in the experiment with KM12 colon, 71.5%.
Regarding `CN1CCN(Cc2ccc(NC(=O)c3cncc(C#Cc4c(N)ncc5cc(F)ccc45)c3)cc2C(F)(F)F)CC1`, the growth with SR leukemia was 0.501% (active); in the experiment with RPMI-8226 leukemia, -14% (active); in the experiment on OVCAR-8 ovarian it was 28%; in the experiment with OVCAR-5 ovarian, 43.7%; in the experiment with OVCAR-4 ovarian it was 54.4%; in the experiment on SK-OV-3 ovarian, 82.6%. Besides, the growth in the experiment on IGROV1 ovarian is 15.1%; in the experiment on OVCAR-3 ovarian it was 76.3%; in the experiment with HS 578T breast, 31.8%; with NCI/ADR-RES ovarian it was 10.3%; in the experiment on T-47D breast, 77%; in the experiment on BT-549 breast it was 56.6%. In addition, the growth was 26.4% in the experiment with MDA-MB-435 melanoma; -53.1% (active) in the experiment on SW-620 colon; -75.9% (active) in the experiment with MCF7 breast; -78.7% (active) with HCT-116 colon; 51.4% with HCC-2998 colon; 5.8% (active) with KM12 colon.
On to `CC(=O)Oc1ccccc1C(=O)N(Cc1ccc2c(Cl)cc(Cl)c(O)c2n1)c1ccccc1`, for which the growth in the experiment on SR leukemia was 39.7%; in the experiment with RPMI-8226 leukemia, 36.1%; in the experiment on OVCAR-8 ovarian, 34.9%; in the experiment on OVCAR-5 ovarian it was 77.2%; in the experiment on OVCAR-4 ovarian, 36.2%; in the experiment with SK-OV-3 ovarian, 64.5%. The growth in the experiment on IGROV1 ovarian was 42.8%; in the experiment on OVCAR-3 ovarian, 40.9%; in the experiment on HS 578T breast, 76.5%; in the experiment with NCI/ADR-RES ovarian it was 8.97% (active); in the experiment with T-47D breast, 40.7%; in the experiment with BT-549 breast it was 77.3%. Further, the growth in the experiment on MDA-MB-435 melanoma is 54.3%; with SW-620 colon it was 29.1%; in the experiment with MCF7 breast it was 34.7%; in the experiment on HCT-116 colon, 30.9%; in the experiment with HCC-2998 colon, 60.1%; with KM12 colon, 39.6%.
With `CCOC(=O)c1cc(C(=O)c2cc(OC)cc(OC)c2)n2ccccc12`, the growth in the experiment with SR leukemia was 16.3%; with RPMI-8226 leukemia it was 27.6%; with OVCAR-8 ovarian, 42.2%; in the experiment on OVCAR-5 ovarian it was 95.2%; with OVCAR-4 ovarian it was 72.4%; in the experiment on SK-OV-3 ovarian it was 35.8%. Moreover, the growth in the experiment with IGROV1 ovarian was 52.7%; with OVCAR-3 ovarian, -5.04% (active); in the experiment on HS 578T breast, 39.4%; with NCI/ADR-RES ovarian it was 12.4%; in the experiment with T-47D breast, 49.3%; in the experiment with BT-549 breast, 35.7%. The growth in the experiment on MDA-MB-435 melanoma was -4.66% (active); in the experiment on SW-620 colon, 28.2%; in the experiment on MCF7 breast, 22.3%; with HCT-116 colon it was 12.2%; in the experiment with HCC-2998 colon, 54.7%; in the experiment on KM12 colon it was 24.2%.
For `CCOC(=O)c1c(N)sc2cc(O)ccc12`, the growth was 93% with SR leukemia; 110% in the experiment on RPMI-8226 leukemia; 100% in the experiment on OVCAR-8 ovarian; 100% with OVCAR-5 ovarian; 108% in the experiment on OVCAR-4 ovarian; 111% in the experiment with SK-OV-3 ovarian. The growth with IGROV1 ovarian is 97.1%; with OVCAR-3 ovarian, 97.9%; with HS 578T breast, 99.9%; in the experiment on NCI/ADR-RES ovarian, 100%; with T-47D breast, 85.7%; with BT-549 breast it was 93.3%. For the same compound, the growth with MDA-MB-435 melanoma is 107%; in the experiment with SW-620 colon it was 117%; in the experiment with MCF7 breast, 104%; in the experiment with HCT-116 colon, 98.5%; in the experiment on HCC-2998 colon, 111%; in the experiment on KM12 colon, 89.1%.
Turning to `C=CCOC(=O)C1=C(C)N(CC)C(=O)N(CC)C1c1c(Cl)n(C)c2ccccc12` (configuration not stated), the growth is 90.5% in the experiment with SR leukemia; 59.7% in the experiment on RPMI-8226 leukemia; 88% in the experiment on OVCAR-8 ovarian; 89.1% in the experiment on OVCAR-5 ovarian; 88.5% in the experiment on OVCAR-4 ovarian; 103% with SK-OV-3 ovarian. Further, the growth in the experiment with IGROV1 ovarian is 90.9%; in the experiment with OVCAR-3 ovarian it was 90%; in the experiment with HS 578T breast, 89.2%; in the experiment with NCI/ADR-RES ovarian it was 84.2%; with T-47D breast, 87.6%; in the experiment on BT-549 breast, 89.9%. Moreover, the growth is 89.1% with MDA-MB-435 melanoma; 84.6% in the experiment with SW-620 colon; 79% with MCF7 breast; 85.8% with HCT-116 colon; 78% with HCC-2998 colon; 68.6% with KM12 colon.
Turning to `C1=C2CCCC3=Cc4ccccc4OC23Oc2ccccc21`, the growth in the experiment on SR leukemia was 6.44% (active); in the experiment on RPMI-8226 leukemia, 26%; in the experiment with OVCAR-8 ovarian, 38.5%; in the experiment on OVCAR-5 ovarian, 71.1%; with OVCAR-4 ovarian it was 52.6%; in the experiment on SK-OV-3 ovarian, 30.8%. Moreover, the growth with IGROV1 ovarian is 44.5%; in the experiment with OVCAR-3 ovarian it was 3.51% (active); in the experiment with HS 578T breast, 33.4%; with NCI/ADR-RES ovarian, 11.6%; with T-47D breast, 31.9%; in the experiment with BT-549 breast, 26.4%. The growth with MDA-MB-435 melanoma was -41.6% (active); in the experiment with SW-620 colon, 18.1%; with MCF7 breast, 13.5%; in the experiment with HCT-116 colon, 24%; in the experiment on HCC-2998 colon it was 58.4%; in the experiment with KM12 colon, 19.8%.
